This passage reports growth results from PubChem BioAssay (NCI).

The panel holds about 83,000 compounds, 20% with a hit somewhere; the sample as a whole holds those more often.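 Plates (96-well) were seeded with cells, treated with compound at one concentration, and incubated for 48 hours before percent growth was determined.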 Activity calls are given as the source filed them.

The test system of the assay is HOP-62 NSCLC. As to the kind of experiment: NCI-60 one-dose screen, 48 h (100 = growth as untreated, 0 = no growth, -100 = all killed). The following applies: 10 µM unless noted. Here is the method: Growth inhibition of the HOP-62 human Non-Small Cell Lung tumor cell line is measured as a screen for anti-cancer activity. Cells are grown in 96 well plates and exposed to the test compound for 48 hours. Compounds are tested at a single concentration, which is 10^-5 M for most compounds. The reported endpoint is percent growth (GI% or GIPRCNT), where numbers from 0 - 100% represent growth inhibition, and numbers from -100% - 0 represent cell death. For example, a value of 40 represents 60% growth inhibition. A value of 0 means no net growth occurred over the course of the experiment. A value of -40 indicates 40% of cells at the beginning of the experiment died by the end of the experiment. A value of -100 means all cells are dead at the end of the experiment.
NCI-60 Human Tumor Cell Lines Screen was performed using the standard one-dose NCI protocol, which is described in more detail at https://dtp.cancer.gov/discovery_development/nci-60/default.htm.
Compounds with GIPRCNT values below 10 were considered active. Activity score was based on GIPRCNT using the following formula: […]
Score is 0 for GIPRCNT values of 100 or above, 50 for GIPRCNT values of 0, and 100 for GIPRCNT values of -100.
`COc1cc(-c2ccc3ncnc(NC(C)c4ccccc4)c3c2)cnc1OC` (stereo not given): the growth is 44.4% (inactive). `COc1cc(-c2nc3ccc(-c4nnc(SCC(=O)Nc5ccc(C(=O)/C=C/c6ccc(Cl)cc6)cc5)o4)cc3[nH]2)cc(OC)c1OC`: the growth was 101% (inactive). `Cc1nc(-c2cc3ccccc3oc2=O)ccc1C(=O)/C=C/c1ccc(Cl)c(Cl)c1`: the growth is 107% (inactive). Take `CC(C)(C)OC(=O)N1C(=O)c2c(c3c4ccccc4[nH]c3c3ccc4ccccc4c23)C1=O`: the growth is 52.2% (inactive). `Cc1nc2cnc(N)c(C#Cc3cncc(C(=O)Nc4ccc(Cl)c(C(F)(F)F)c4)c3)c2nc1C`: the growth is 56.8% (inactive). With `O=[N+]([O-])c1ccc(O)c2ncccc12` the figure was 19.1% (inactive); with `COc1cc(/C=C/C(=O)c2cc(OC)c(OC)c(OC)c2)ccc1OCc1ccc(F)cc1`, 36.2% (inactive).

For `CN(C)c1ccc(/C=C2\Cc3c(F)ccc(Br)c3C2=O)cc1`, the growth was 91.5% (inactive). Consider `CC(C)(C)Nc1nc2c(OCCc3ccccc3)cccn2c1-c1ccc(O)cc1`, for which the growth was 80.3% (inactive). As for `COc1cccc(N2CCN(c3ncnc4c3[nH]c3ccc(F)cc34)C[C@@H]2C)c1`, the growth is -54.2% (active). With `N#Cc1nc(-c2ccccc2)oc1S(N)(=O)=O` the figure was 111% (inactive). `CC(C)NC(=O)c1cc(-c2ccc(NC(=O)Nc3ccc(N4CCOCC4)c(C(F)(F)F)c3)cc2)nc2cccnc12`: the growth was 43.9% (inactive).

With `NC(=O)c1cc(-c2ccc3ncnc(N4CCc5cc(F)c(Cl)cc54)c3c2)cnc1N`, the growth was 27.9% (inactive). For the compound `CS(=O)(=O)c1ccc(-c2nc3ccccn3c2C=Nc2ccc(Cl)cc2)cc1`, the growth is 82.8% (inactive).

Consider `COc1ccc(/C=C2\SC(=Nc3cc(C)on3)NC2=O)cc1`, for which the growth is 96% (inactive).

Turning to `CCOc1ccc([C@H]2C(C(=O)c3ccc(Cl)cc3)C3(N[C@@H]2c2ccccc2)C(=O)Nc2ccc(Br)cc23)cc1` (stereo not given in full), the growth is 54.5% (inactive).

For `CCCC(=O)NC(c1ccc2c(c1)OC(F)(F)O2)c1cc(C)c2cccnc2c1O` (stereo not given), the growth was 15.9% (inactive). With `O=C(N/N=C/c1ccc([N+](=O)[O-])o1)c1[nH]c2ccc(Br)cc2c1-c1ccccc1` the figure was 24.2% (inactive); with `CSc1ccc2c(c1)N(C(=O)/C(C#N)=C/c1c[nH]c3ccccc13)c1ccccc1S2`, 59.9% (inactive); with `COc1cc(-c2nc3ccc(-c4nnc(SCC(=O)Nc5ccc(C(C)=O)cc5)o4)cc3[nH]2)cc(OC)c1OC`, 98.7% (inactive). As to `COc1ccc(/C=C/C(=O)c2ccc(NC(=O)CSc3nnc(-c4ccc5nc(-c6ccc(Cl)cc6)[nH]c5c4)o3)cc2)cc1`, the growth is 103% (inactive). In the case of `CS(=O)(=O)c1ccc(-c2nc3ccccn3c2-c2nc3ccc([N+](=O)[O-])cc3[nH]2)cc1`, the growth was 105% (inactive). For `Cc1ccc2ccc3ccc(C)nc3c2n1.Cc1ccc2ccc3ccc(C)nc3c2n1.Oc1c(Cl)cc(Cl)c2ccc(CN3CCCCC3)nc12.[Ru]` the value was -57.2% (active); for `COc1ccc(NC2=C(Cl)C(=O)C(C)=C(C)C2=O)cc1OC`, 99.6% (inactive); for `CN1CCN(Cc2ccc(NC(=O)c3cncc(C#Cc4cnc5ccc(N6CCSCC6)nn45)c3)cc2C(F)(F)F)CC1`, -31.1% (active).

On to `COc1ccc(C(=O)c2cc(C(=O)/C=C/c3c(Cl)cccc3Cl)c3cc(C)ccn23)cc1`, for which the growth is 98.5% (inactive). For `COC(=O)C(Cc1ccccc1)NS(=O)(=O)/N=C1\NC(=O)NC1=C(Cl)Cl` (stereo not given) the value was 101% (inactive); for `CCCC(=O)NC(c1cccnc1)c1cc(C)c2cccnc2c1O` (stereo not given), 34.4% (inactive). In the case of `CC(C)(O)c1cncc(-c2ccc3ncnc(N4CCc5cc(F)c(Cl)cc54)c3c2)c1`, the growth is 30.2% (inactive). Regarding `COc1ccc([C@@H]2c3[nH]c4ccccc4c3CC3C(=O)N(C4CCN(Cc5c(F)cccc5F)CC4)CC(=O)N32)c(OC)c1` (stereo not given in full), the growth was 54.8% [5.26 µM] (inactive).

Consider `CNC(=O)c1cc(-c2ccc(NC(=O)Nc3ccc(N4CCN(C)CC4)c(C(F)(F)F)c3)cc2)nc2cccnc12`, for which the growth is -78.3% (active).

Take `COc1cc(N=Cc2sc(Nc3nccs3)nc2O)cc(OC)c1OC`: the growth was 80.1% (inactive).

As for `OC1CCN(CCCOc2c3ccc(Cl)cc3nc3c2oc2ccc(Cl)cc23)CC1`, the growth was 41% (inactive). With `CCOC(=O)c1c(Nc2ccccc2)nn2c(N)c(C#N)c(-c3ccc(OC)cc3)nc12`, the growth was 61.3% (inactive). As for `N#Cc1c(-c2ccc(Cl)cc2)nc(SCc2ccc(F)cc2)nc1N1CCNCC1`, the growth is 80.8% (inactive). Take `CN(C)c1ccc(/C=c2\sc3nc4ccccc4n3c2=O)cc1`: the growth was 108% (inactive). `C/C(=N\NC(N)=O)c1c(O)sc(=O)[nH]c1=O`: the growth is 96.6% (inactive). Take `CC(O)C(NC(=O)C1CCCN1C(=O)CNC(=O)C1CC(=O)NCC(=O)NC(Cc2c[nH]c3ccccc23)C(=O)NC(Cc2ccc(O)cc2)C(=O)NCC(=O)NC(CO)C(=O)NC(CCC(N)=O)C(=O)NC(Cc2c[nH]c3ccccc23)C(=O)N1)C(=O)NCC(=O)NC(CCC(N)=O)C(=O)NC(CCCNC(=N)N)C(=O)NC(CC(=O)O)C(=O)O` (stereo not given): the growth was 105% (inactive). On to `COc1ccc(/C=N/NC(=O)c2[nH]c3ccc(Br)cc3c2-c2ccccc2)s1`, for which the growth is 47.6% (inactive). With `CCN1CCN(/C(=N\c2sc(-c3ccccc3)nc2-c2ccccc2)c2ccccc2)CC1` the figure was 95.4% (inactive).
